Most compounds without a hit are left out; they make up all but 11% or so of the library.
PNC inhibitor: perinucleolar compartment assembly inhibition; activity change (PNC), negative = inhibition, % at 10 µM; 140,000 tested, 3.1% active; AID 2417; PC3M PTB-GFP, PNC prevalence imaging, 16 h; hits give low values;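 active = readout at or below -70, meaning at least 70% loss of cells showing the perinucleolar compartment, a nuclear body marking cancer cells; inconclusive = readout between -30 and a set limit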;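 note: plate controls were DMSO wells for no effect and camptothecin positive control wells for full effect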
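Read-out is percentage of cells bearing a perinucleolar compartment, from automated 20x imaging of fixed, Hoechst-stained PC3M PTB-GFP cells. Cells were seeded 4 h, then exposed 16 h to compound (23 nl of library stock) in duplicate plates.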
ALDH1A1 block: inhibitors of human aldehyde dehydrogenase 1A1 | Purified ALDH1A1, NADH fluorescence, propionaldehyde substrate | Potency, µM (doses to about 75.3 µM), for inactives: top-dose activity, negative = inhibition, actives largely listed as inhibitors | 220,000 tested, 7.3% active | AID 1030; active = well fitted inhibition curve with a large enough effect, not every such curve was filed as active; inconclusive = small, poorly fitted or top-dose-only effect, or another doubt; inactive = no such curve, though single readings can be large or run the other way;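 note: potency is the fitted concentration of half-maximal effect; plate controls were no enzyme wells and a reference inhibitor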
Target sequence (P00352 whole entry, looked up): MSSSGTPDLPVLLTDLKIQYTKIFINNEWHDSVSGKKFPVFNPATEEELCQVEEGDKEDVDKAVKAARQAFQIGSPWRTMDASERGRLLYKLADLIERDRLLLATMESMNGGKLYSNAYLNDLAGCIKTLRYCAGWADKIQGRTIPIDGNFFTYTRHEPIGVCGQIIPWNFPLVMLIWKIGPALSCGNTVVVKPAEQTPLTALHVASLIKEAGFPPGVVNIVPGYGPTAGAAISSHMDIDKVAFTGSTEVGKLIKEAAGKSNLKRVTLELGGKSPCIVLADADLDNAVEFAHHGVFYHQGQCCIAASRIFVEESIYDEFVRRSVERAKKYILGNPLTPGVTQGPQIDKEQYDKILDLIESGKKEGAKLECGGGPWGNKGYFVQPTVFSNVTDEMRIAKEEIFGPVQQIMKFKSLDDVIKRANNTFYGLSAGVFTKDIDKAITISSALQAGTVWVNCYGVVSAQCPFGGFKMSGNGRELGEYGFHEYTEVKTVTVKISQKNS
HTT ATP protect: Huntington cell model cytoprotection by ATP luminescence; PC12 HTT-Q103 induced, cytoprotection, ATP luminescence, 40 h; Potency, µM (top dose mostly 56.4 µM), without a hit: cytoprotection (ATP increase), hits mostly activators; 230,000 tested, 0.14% active; AID 1471; note: potency is the fitted concentration of half-maximal effect; % of control where 0% means no effect; nearly all actives have a fitted effect of over 45% in size
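Stable PC12 Q103-GFP cells in serum-supplemented, phenol red-free DMEM; induction by tebufenozide at 100 nM final; compound dose series; cell viability quantified luminescently from ATP.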
RGS12 GoLoco inh: blocks human Gai1 binding to RGS12 GoLoco peptide, red readout; P63096; Potency, µM (titrated, usually from 61.6 µM), without a hit: at the top dose activity, negative = inhibition, actives largely listed as inhibitors; 230,000 tested, 0.44% active; AID 880; Gai1:RGS12 GoLoco peptide FP, rhodamine, 10 min; active = well fitted inhibition curve with a large enough effect, not every such curve was filed as active; inactive = no such curve, though single readings can be large or run the other way; note: potency is the fitted concentration of half-maximal effect; % is set by controls: 0 for no effect and ±100 for the full control effect; nearly all actives have a fitted effect of over 30% in size
HttQ103 aggreg: reduces HttQ103-GFP aggregates in PC12 cells | PC12 HttQ103-GFP aggregates, Acumen cytometry, 40 h | Potency, µM (top dose mostly 46.1 µM), for the others: top-dose activity change, negative = inhibition, usual class: inhibitors | 220,000 tested, 1.1% active; note: potency is the fitted concentration of half-maximal effect; % is set by controls: 0 for no effect and ±100 for the full control effect; nearly all actives have a fitted effect of over 60% in size
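Aggregate formation scored by laser-scanning cytometer (488 excitation, 500–530 emission) in lysed PC12 cells expressing Q103-GFP after 100 nM tebufenozide induction; library tested in dose series, with ATPLite reagent added in the multiplex.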
HPGD block: inhibitors of human 15-hydroxyprostaglandin dehydrogenase (HPGD); P15428; purified HPGD, NADH fluorescence kinetic, PGE2 substrate; Potency, µM, inactives show at the highest dose activity change, negative = inhibition, actives largely listed as inhibitors; 150,000 tested, 4.3% active; AID 894; active = well fitted inhibition curve with a large enough effect, not every such curve was filed as active; inconclusive = small, poorly fitted or top-dose-only effect, or another doubt; inactive = no such curve, though single readings can be large or run the other way; note: potency is the fitted concentration of half-maximal effect; % is set by controls: 0 for no effect and ±100 for the full control effect
Target sequence (P15428 whole entry, looked up): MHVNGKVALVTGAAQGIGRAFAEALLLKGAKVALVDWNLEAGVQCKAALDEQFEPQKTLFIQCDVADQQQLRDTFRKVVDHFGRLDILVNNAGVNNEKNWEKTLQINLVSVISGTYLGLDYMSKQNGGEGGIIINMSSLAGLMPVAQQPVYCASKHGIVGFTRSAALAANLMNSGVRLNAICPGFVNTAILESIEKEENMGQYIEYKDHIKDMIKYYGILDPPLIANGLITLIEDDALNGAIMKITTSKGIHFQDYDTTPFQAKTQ
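20 nM HPGD preincubated 15 min at room temperature with compound in 50 mM Tris-HCl pH 8, 0.01% Tween 20. Started with 1 mM NAD+ and 30 uM prostaglandin E2; NADH fluorescence (360/450 nm) read 5 times over 30-s intervals, last minus first.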
* marks the source's active call; other numbers are inactive results; u = inconclusive; x = not tested or not shown; [ ] = dose if it differs, or a comment. Unless noted, calls come from the whole dose curve; as a rule, active = well fitted curve in the direction sought with a large enough effect; inconclusive = small, poorly fitted or top-dose-only effect, or another doubt; inactive = no such curve, though single readings can be large; an effect the other way counts as inactive or inconclusive.

SMILES	PNC inhibitor	ALDH1A1 block	HTT ATP protect	RGS12 GoLoco inh	HttQ103 aggreg	HPGD block
COc1ccc(NS(=O)(=O)c2ccc(O)c(C(=O)OCC(=O)Nc3ccc4c(c3)OCCO4)c2)cc1	-8	22µM*	30%[10 µM]	27%	-1%	u
COC(=O)c1ccc(NC(=S)NNC(=O)c2ccccc2)cc1	x	8.9µM*	21%[10 µM]	9%	21%[9.22 µM]	x
CCCCCCNC(=O)c1ccc(Br)o1	6	-8%[120 µM]	-45%[96.6 µM]	1%[88.7 µM]	-7%	u
O=C(c1csc(Nc2ccccc2Cl)n1)N1CCCC1	30	22µM*	-10%[10 µM]	-6%	-3%	16µM*
CCn1c2ccccc2c2nnc(SCC(=O)NC3CCS(=O)(=O)C3)nc21 (centres undefined)	u	-3%	-15%[10 µM]	-4%	-7%	32µM*
N#CC1=C(N)NC(SCC(=O)c2ccc(Br)cc2)=C(C#N)C12CCCCC2	42	13µM*	x	8%	u	-17%
Cc1ccc(S(=O)(=O)N2CCCN(S(=O)(=O)c3ccc4ccccc4c3)CC2)cc1	-100*	-3%	12%[10 µM]	1%	u	-15%
COc1ncc2nc(-c3cccc(C#N)c3)c(=O)n(CCC#N)c2n1	x	u	-33%	5%	x	u
CC(C)Sc1oc(-c2ccco2)nc1S(=O)(=O)c1ccc(F)cc1	u	20µM*	3%[1.9 µM]	55%	-4%	-24%
O=C(CSCc1c(Cl)cccc1Cl)Nc1ccc2c(c1)OCCO2	-83*	u	5%[10 µM]	0%	8%	-15%
Cc1ccc(C2C3=C(CCCC3=O)N=C3c4ccccc4C(=O)C32)cc1 (centres undefined)	-19	1%	8%[10 µM]	13%	20%	-7%
Cc1cccc(NC(=O)C2C(c3ccccc3)C2(Cl)Cl)c1 (centres undefined)	x	25µM*	7%[10 µM]	-1%	-3%[9.22 µM]	x
COc1cccc(C2(O)CC(C(F)(F)F)=NN2C(=O)c2ccccn2)c1 (centres undefined)	x	-12%	-2%[10 µM]	19%	-23%[9.22 µM]	x
COc1ccc(C2Oc3cc(OC)cc(OC)c3CC2O)cc1 (centres undefined)	x	-7%	x	4%	x	-18%
COc1ccc2cc(CN(CC3CCCO3)C(=S)Nc3ccccc3)c(=O)[nH]c2c1 (centres undefined)	x	7.1µM*	-22%[10 µM]	9%	-33%[9.22 µM]	x
O=C(O)Cn1ncn(-c2ccc(OC(F)(F)F)cc2)c1=O	x	7%	8%[10 µM]	4%	1%	x
O=C(NC1CC1)C1=C[C@@H](C2CCCCC2)C[C@@H](OCCCCO)O1	x	-2%	-2%[10 µM]	-2%	-19%[9.22 µM]	x
CCOc1ccc(NS(=O)(=O)c2ccc(SC)cc2)cc1	-14	11µM*	12%[10 µM]	5%	-22%	-5%
Cc1nn(-c2ccccc2)c2c1C(c1ccco1)C(C#N)=C(N)O2 (centres undefined)	9	1µM*	-29%	14%	12%	-15%
CC(=O)Nc1cccc(OCC(=O)Nc2ccc(F)cc2)c1	25	-2%	20%	-1%	-13%	-3%
CC(C)c1nc2oc3c(NCC4CCCO4)ncnc3c2c2c1CCC2 (centres undefined)	-98*	u	-12%[0.074 µM]	1%	u	u
COc1ccccc1[C@@H]1C(c2ccc(F)cc2)=NN(c2ccc(Br)cc2)[C@H]1C(=O)N1CCOC1=O	x	u	-41%[40.3 µM]	7%	x	-19%
CC1(C)CC(=O)C=C(NC2CCCCCCC2)C1	-27	1%	13%[10 µM]	-3%	2%	-11%
Cc1nc2cnc(N3CCNCC3)nc2n(CCC#N)c1=O	x	u	21%	3%	x	u
O=C(CSc1ncnc2c1oc1ccccc12)Nc1ccccc1C(F)(F)F	7	-8%	-8%[10 µM]	-3%	-15%	u
SMILES	PNC inhibitor	ALDH1A1 block	HTT ATP protect	RGS12 GoLoco inh	HttQ103 aggreg	HPGD block
CCN(CC)CCCCn1c(-c2ccccc2)nc2c(NCc3ccccc3)nc(C)nc21	x	u	-51%	5%	x	u
O=C1C(=O)N(CC(=O)N2CCCC2)c2ccccc21	x	3.5µM*	x	5%	9%	x
Cc1[nH]n(C(N)=S)c(=O)c1C(c1ccccc1)C(C#N)C#N (centres undefined)	24	32µM*	-30%[10 µM]	2%	26%	-9%
CN(CC(=O)Nc1ccc(N2CCOCC2)cc1)Cc1c(O)ccc2ccccc12	x	3.5µM*	u	-14%	18%	x
Cc1cc(C)c(OCCCCN(C)C)c(Br)c1	x	22µM*	-28%	-1%	6%[9.22 µM]	x
C/C=C1/NN(CCCN2CCN(c3cccc(Cl)c3)CC2)C(=O)N1CCOc1ccccc1	x	-3%	-58%	-17%	-5%	-5%
COc1ccccc1NC(=O)CC1Nc2ccccc2NC1=O (centres undefined)	u	28µM*	-3%[0.074 µM]	12%	-27%	u
O=C(CCCSc1nnnn1-c1cccc2ccccc12)c1ccc(F)cc1	24	1.4µM*	-18%	5%	u	-22%
CC1CCN(c2oc(-c3cccc4ccccc34)nc2C#N)CC1	-100*	u	4%[10 µM]	-2%	-31%	u
Cc1ccc(C(=O)CCC2CCCCC2=O)cc1 (centres undefined)	u	-9%	-14%	10%	-7%	-29%
O=C(CCc1ccccc1)n1nc(-c2ccccc2)nc1NCc1ccco1	87	2%	6%[10 µM]	11%	25µM*	-19%
Cc1cccc(C)c1Nc1oc(-c2ccccc2)nc1-c1cccc2ccccc12	x	0%	-20%	3%	x	-17%
O=C(NC(=S)NNC(=O)[C@H]1C[C@@H]1c1ccccc1)c1ccc(F)cc1	x	25µM*	-5%[10 µM]	9%	-6%[9.22 µM]	x
Cc1ccc(Cn2c(/C=C/c3ccco3)nc3ccccc32)cc1	-19	u	-86%[10 µM]	157%	u	u
O=C(CC1C(=O)CCCC1=O)c1ccccc1	x	8.9µM*	-3%	-16%	-2%	x
CCC(=O)c1cc2c(C)cc(=O)oc2c(C)c1OC	u	-11%	-3%[10 µM]	0%	-33%	-17%
COc1ccccc1-c1n[nH]c(=S)n1N	x	5%	2%	-1%	7%	x
C=CCOc1ccc(/C=N/N2C(=O)C(CC(=O)Nc3ccc(F)cc3F)SC2=NC)cc1 (centres undefined)	u	u	15%[1.9 µM]	39%	21%	-23%
Cc1cccc(C(=O)N2CCCCCC2)c1	8	13%	-10%	7%	-7%	5µM*
